Only some compounds are listed: those with a hit (about 4% of all), similar ones and a draw of the others.
EWS-Fli block – inhibitors of EWS/Fli oncoprotein transcriptional activity | inhibition, % at 12.6 µM | AID 651661 | hit rate 0.67% among 350,000 | A673 NR0B1-luciferase reporter, viability-normalised;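 active = mean inhibition of at least 50% after viability correction, with every replicate also passing that limit; inconclusive = mean reaches 50% but only one of two replicates passes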;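 note: firefly luciferase signal divided by Alamar Blue viability fluorescence both relative to DMSO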
MITF TRPM1 HTS – MITF TRPM1 promoter activation in melanoma cells; SK-MEL-5 TRPM1-promoter luciferase, 24 h; % of positive control, neutral wells = 0; hit rate 0.75% among 300,000; AID 588334; activation, % at 12.5 µM;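 active = mean activation of at least 80% with every replicate also reaching 80%; inconclusive = mean reaches 80% but some replicate falls short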;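 note: 0% = neutral control wells and 100% = parthenolide positive control wells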
MITF TRPM1 inh – inhibitors of MITF-driven TRPM1 promoter in melanoma cells; AID 488899; inhibition, % at 12.5 µM; hit rate 0.83% among 330,000; SK-MEL-5 TRPM1 promoter luciferase, 24 h;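 active = mean inhibition across replicates of 60% or more, whatever share of single replicates reaches that level; inconclusive = some that reach 60%, reason not given; inactive = mean inhibition across replicates below 60%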
esBAF inh – blocks esBAF chromatin remodeling in mouse ES cells. Bmi1-luciferase knock-in reporter, 24 h; 100% = twice the neutral-well signal. reporter increase, % at 12.5 µM. hit rate 2% among 350,000. AID 602393; in the data active = activation above about 40%; inconclusive = no clear call, values can overlap the other calls;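 note: 0% = median of the plate's neutral control wells and 100% = double that signal; a rise in the Bmi1 reporter signal indicates esBAF inhibition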
PAX8 inh HTS – PAX8 transcriptional activity inhibition. RMG-I TPO-luciferase reporter, SteadyGlo, 24 h. hit rate 1.2% among 360,000. inhibition, % at 12.6 µM;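 active = mean replicate inhibition at least 60% with every replicate also reaching 60%; inconclusive = only one of the two criteria is met; inactive = mean below 60% and not all replicates reaching 60%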;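 note: luciferase light reporting Pax8 driven TPO promoter activity; plate controls were median of neutral control wells for no effect and mitoxantrone controls for full effect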
Wnt bcat act – activators of Wnt/beta-catenin signaling. Wnt/beta-catenin reporter cell assay, activator, plate reader. activation, % at 9.35 µM. hit rate 1.2% among 300,000. AID 743398; in the data active = activation above about 30%, passing the limit was not always enough; inconclusive = no clear call, values can overlap the other calls;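 note: 0% = neutral control wells and 100% = positive control wells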
* marks the source's active call; other numbers are inactive results.

`CCCNC(=O)Nc1ccc2c(c1)C(=O)N(C)C[C@H](OC)[C@@H](C)CN(C(=O)c1ccccc1F)[C@H](C)CO2` gave EWS-Fli block -5.1 and esBAF inh -1.3.
`O=C(C[C@H]1C=C[C@H](NC(=O)c2ccncc2)[C@@H](CO)O1)NCc1ccncn1` gave EWS-Fli block -7.6.
For O=C(C[C@H]1CC[C@H]2[C@@H](COC[C@H](O)CN2C(=O)Nc2ccc(Cl)c(Cl)c2)O1)NCc1ccc(Cl)cc1 the results were EWS-Fli block -9.2, esBAF inh 2.7 and PAX8 inh HTS 69.7*.
`COc1cccc(C(=O)NCc2ccc(-c3nc4ccccc4s3)cc2)c1` gave MITF TRPM1 HTS 44.6, MITF TRPM1 inh -42.2, esBAF inh 51.8* and Wnt bcat act -0.8.
Screening c1ccc(-n2nnc(-c3nccs3)n2)cc1 returned EWS-Fli block -41.1, MITF TRPM1 HTS inconclusive, MITF TRPM1 inh -77.1, esBAF inh 1.1, PAX8 inh HTS -110.9 and Wnt bcat act 40.0*.
For CO[C@H]1O[C@H](CO)[C@@H](OC(=O)Nc2ccc3c(c2)OCO3)[C@H](OC(=O)Nc2ccccc2)[C@H]1OC(=O)Nc1ccccc1 the results were EWS-Fli block -1.8 and PAX8 inh HTS 25.3.
For COc1ccc(-c2ccc3oc(-c4ccsc4)cc3c2)cc1 the results were EWS-Fli block -70.0, MITF TRPM1 HTS 43.3, MITF TRPM1 inh -49.7, esBAF inh 63.7*, PAX8 inh HTS 11.9 and Wnt bcat act 28.3.
Screening C=C1C(=O)C2=CC1CCC(=O)C1(C)CCC(OC(C)=O)C(C)(C)C1CC2O (stereo not drawn) returned EWS-Fli block 57.2*, MITF TRPM1 HTS -101.1, PAX8 inh HTS 104.8* and Wnt bcat act -24.6.
COc1ccccc1C(=O)Nc1nnc(SCC(=O)NCC2CCCO2)s1 (stereo not drawn) was read as EWS-Fli block -76.2, MITF TRPM1 HTS inconclusive, MITF TRPM1 inh -82.7, esBAF inh 5.3, PAX8 inh HTS -106.1 and Wnt bcat act 33.7*.
`C[C@@H]1CN([C@H](C)CO)C(=O)c2cc(NC(=O)Nc3ccc(C(F)(F)F)cc3)ccc2O[C@@H](C)CCCCO[C@H]1CN(C)Cc1ccc(C(F)(F)F)cc1` gave EWS-Fli block 13.4, esBAF inh -26.3 and PAX8 inh HTS 19.5.
For Fc1cc(Cl)c(OCc2noc(-c3ccsc3)n2)c(Cl)c1 the results were EWS-Fli block -66.8, MITF TRPM1 HTS 90.1*, MITF TRPM1 inh -88.6, PAX8 inh HTS -29.8 and Wnt bcat act -0.1.
CCn1c(SCC(=O)NCc2ccc3c(c2)OCO3)nc2c(c1=O)SCC2 was read as MITF TRPM1 HTS -12.8, MITF TRPM1 inh 10.5, esBAF inh -4.1, PAX8 inh HTS -4.5 and Wnt bcat act 30.7*.
C[C@@H]1CCCCO[C@H](CN(C)C(=O)Nc2ccc(C(F)(F)F)cc2)[C@@H](C)CN([C@H](C)CO)C(=O)c2cc(NS(=O)(=O)c3cccs3)ccc2O1 was read as EWS-Fli block -14.4, esBAF inh -4.6 and PAX8 inh HTS 3.4.
For Cc1ccc(NC(=O)C2Cc3ccccc3CN2C(=O)c2ccco2)cc1S(=O)(=O)N(C)C (stereo not drawn) the results were EWS-Fli block -24.2, MITF TRPM1 HTS 12.6, MITF TRPM1 inh -10.3, esBAF inh -0.9, PAX8 inh HTS -52.2 and Wnt bcat act -0.5.
`O=C(OCC(=O)c1ccc[nH]1)c1ccc(C(F)(F)F)cc1` gave EWS-Fli block -2.7, MITF TRPM1 HTS 12.6, MITF TRPM1 inh -10.0, esBAF inh -1.4, PAX8 inh HTS -17.8 and Wnt bcat act -7.5.
Screening C[C@H]1CN([C@@H](C)CO)C(=O)Cc2cc(NC(=O)Nc3ccc4c(c3)OCO4)ccc2O[C@H]1CN(C)S(=O)(=O)c1ccccc1 returned EWS-Fli block 55.2* and esBAF inh 5.0.
`CC(/C=C/c1ccc(N(C)C)cc1)=N/N=C1/NC(=O)CC(C(=O)Nc2ccc(Cl)cc2)S1` (stereo not drawn) gave EWS-Fli block -14.0, MITF TRPM1 HTS 30.2, MITF TRPM1 inh -30.2 and PAX8 inh HTS -44.6.
Screening Clc1ccc2nc(CSc3nc4ccccc4o3)cn2c1 returned MITF TRPM1 inh -13.7, esBAF inh 7.1, PAX8 inh HTS -111.2 and Wnt bcat act 58.5*.
Screening C[C@@H]1CCCCO[C@H](CN(C)CC2CCCCC2)[C@H](C)CN([C@H](C)CO)C(=O)c2cc(NC(=O)Nc3ccccc3)ccc2O1 returned EWS-Fli block 11.9, esBAF inh 3.0 and PAX8 inh HTS inconclusive.
Screening O=C(Nc1cc(F)ccc1F)N1C[C@@H]2[C@H](c3ccccc31)[C@@H](CO)N2C(=O)c1ccccc1 returned EWS-Fli block -2.8, esBAF inh 1.5 and PAX8 inh HTS -1.6.
CC1CCN(c2c(NCc3ccc(C(=O)N4CCc5ccccc54)cc3)c(=O)c2=O)CC1 was read as EWS-Fli block 53.3*, MITF TRPM1 HTS -49.3, MITF TRPM1 inh 49.5, esBAF inh -5.0, PAX8 inh HTS 23.0 and Wnt bcat act -5.0.
For Cc1ccc(S(=O)(=O)N2C[C@H](O)COC[C@H]3O[C@@H](CC(=O)NCc4ccc(Cl)c(Cl)c4)CC[C@@H]32)cc1 the results were EWS-Fli block 25.0, esBAF inh 0.1 and PAX8 inh HTS 74.5*.
Screening CC(C)NC(=O)Nc1ccc2c(c1)C(=O)N([C@H](C)CO)C[C@@H](C)[C@H](CN(C)S(=O)(=O)c1ccc(F)cc1)O2 returned EWS-Fli block 3.6, esBAF inh 2.9 and PAX8 inh HTS -1.8.
`Cc1noc(C)c1NC(=O)N(C)C[C@@H]1Oc2ccc(NS(=O)(=O)c3cn(C)cn3)cc2C(=O)N([C@H](C)CO)C[C@H]1C` gave EWS-Fli block -5.0 and esBAF inh -0.4.
Screening O=C(Nc1nc2c(s1)CN(Cc1ccccc1)CC2)C1CCC1 returned EWS-Fli block -62.4, MITF TRPM1 HTS 99.9*, MITF TRPM1 inh -95.3, esBAF inh 20.5, PAX8 inh HTS -85.8 and Wnt bcat act 7.1.
For C[C@@H]1CN([C@@H](C)CO)C(=O)c2cc(NS(=O)(=O)c3ccc(Cl)cc3)ccc2O[C@@H](C)CCCCO[C@H]1CN(C)Cc1ccc2c(c1)OCO2 the results were EWS-Fli block -24.4, esBAF inh -11.5 and PAX8 inh HTS 53.0.
Screening O=c1oc(CCO)cc2ccc(C#Cc3ccsc3)cc12 returned EWS-Fli block -127.8, MITF TRPM1 HTS 115.2*, MITF TRPM1 inh -109.7, esBAF inh 79.4*, PAX8 inh HTS -66.6 and Wnt bcat act 32.9*.
For CCC(=O)Nc1ccc(C(=O)OCc2ccccc2)cc1 the results were EWS-Fli block -23.7, MITF TRPM1 HTS 62.2, MITF TRPM1 inh -62.0, esBAF inh 36.2, PAX8 inh HTS -86.1 and Wnt bcat act 6.7.
Screening CCCCC(=O)N1CCN(c2nc3ccc(Cl)cc3s2)CC1 returned MITF TRPM1 HTS 57.2, MITF TRPM1 inh -52.4, esBAF inh 50.4*, PAX8 inh HTS -140.5 and Wnt bcat act 15.7.
Screening CCc1ccc(-c2ccc(C(=O)O)cc2)nc1 returned MITF TRPM1 HTS 34.0, MITF TRPM1 inh -28.8, esBAF inh 45.7*, PAX8 inh HTS -152.6 and Wnt bcat act 26.2.
Screening CCCNC(=O)[C@@H]1[C@@H](CO)[C@@H]2Cn3c(ccc(C4=CCCC4)c3=O)[C@@H]2N1CCC returned EWS-Fli block -8.7, esBAF inh -3.8 and PAX8 inh HTS 7.4.
`N#C[C@@H]1[C@H](c2ccccc2)[C@@H](CO)N1C(=O)Nc1cccc(F)c1` gave EWS-Fli block 2.3, esBAF inh 3.5 and PAX8 inh HTS 0.7.
COc1cccc(C(=O)Nc2nnc(-c3ccccc3)s2)c1 was read as EWS-Fli block -89.5, MITF TRPM1 HTS inconclusive, MITF TRPM1 inh -75.9, esBAF inh 18.0, PAX8 inh HTS -225.1 and Wnt bcat act 35.5*.

Bioassay records as filed in PubChem BioAssay.
